# Measured values: ChEMBL document CHEMBL4513216, “Probing the Open Global Health Chemical Diversity Library for Multistage-Active Starting Points for Next-Generation Antimalarials” (ACS Infect Dis, 2020)
# About 2,700 (4%) of roughly 68,000 compounds showed an effect of 50% or more. The sample as a whole holds a higher share of strong results than the screen did.
# System: Plasmodium berghei
# Assay: Screen against P. berghei liver stage (PbLuc), transformed with Luciferase, at 2uM
# Type: functional, HepG2
# Conditions: tested at 2 uM
row,Compound,INHIBITION
1,O=S(=O)(NC1=NCN(CCc2cccs2)CN1)c1ccc(F)cc1,36.15%
2,COCCC1(C(=O)O)CCCN(Cc2cc3c(cc2C)OCO3)C1 (stereo not drawn),-48.91%
3,COc1ccccc1OCc1cc(C(=O)N2CCC(NC(C)=O)C2)n[nH]1 (stereo not drawn),-49.85%
4,CC(C)(C)n1ncc2c(=O)[nH]c(N3CCN(CCO)CC3)nc21,40.47%
5,CN(Cc1ccccc1F)Cc1cc2c(cc1Br)OCCO2,12.68%
6,COCc1nc(C(=O)NS(=O)(=O)c2ccc(Cl)cc2F)cs1,-7.88%
7,COc1ncccc1CNCc1c(C)nn(C)c1N1CCOCC1,40.24%
8,CCc1ccc(-c2cn3c(C(=O)N[C@H](C(N)=O)[C@@H](C)O)csc3n2)cc1,61.82%
9,O=c1cc(CN(CCO)C2CC2)nc2ccc(Cl)cn12,-28.15%
10,c1ccc(-c2cccc(-c3ccn(CCN4CCCCC4)n3)c2)nc1,63.1%
11,CN(C)CCN1C2(CCN(Cc3nccs3)C2)c2ccccc2S1(=O)=O (stereo not drawn),31.25%
12,Cc1cnc(N2Cc3cnn(Cc4ccc(F)cc4)c3C2)nc1N(C)C,41.78%
13,c1csc(-c2noc(CCCNC3CCc4ncnn4C3)n2)c1 (stereo not drawn),-15.69%
14,CNC(=O)C(C)(C)NC(=O)c1cc(COc2ccccc2OC)[nH]n1,-25.61%
15,CCS(=O)(=O)N1CCC2(CN(Cc3ccc(C)o3)C2)C1,54.23%
16,O=C(c1ccoc1)N1CCO[C@]2(CCC[C@@H]2COCc2ccncc2)C1,35.48%
17,Cc1nc(CCCC(=O)Nc2cccc(N3CCNC3=O)c2)cs1,-33.58%
18,O=S(=O)(c1cccnc1)N1CCCCC1CCN1CCOCC1 (stereo not drawn),-13%
19,CC(=O)N1CCC2(CC1)C(=O)N(CC1CC1)c1ccccc12,24.15%
20,COCCS(=O)(=O)NC(C)c1ccc(-n2nc(C)cc2C)cc1 (stereo not drawn),-25.82%
21,O=C(Cc1ccco1)N1C[C@H]2CCC[C@@]2(COc2cccnc2)C1,-75.76%
22,Cc1noc(C)c1CN1CC[C@H]2OCC[C@@H](C(=O)N3CCCO3)[C@@H]2C1,-13.8%
23,CCOc1ccccc1C(CC(=O)Nc1ccccc1)NC(C)=O (stereo not drawn),23.45%
24,O=C(CCc1cccc(Cl)c1)NS(=O)(=O)Cc1ccon1,41.05%
25,Cc1cccc(C)c1Oc1ncccc1CNC(=O)C1(C)CCCNC1 (stereo not drawn),50.32%
26,CO[C@H]1CCN(C(=O)Cc2ccsc2)[C@@H]2CN(CC3CC3)C[C@H]12,22.16%

row,Compound,INHIBITION
1,Cc1cc(CNc2ccc3nc(C4CC4)sc3c2)no1,53.63%
2,COC(CNC(=O)c1ccoc1)c1cccc(Cl)c1 (stereo not drawn),-0.15%
3,CC(=O)NCCNC(=O)N(C)Cc1ccc2c(c1)OCCO2,-43.47%
4,Cc1nn2cccnc2c1C(=O)N1CCCC(n2cccn2)C1 (stereo not drawn),-21.72%
5,c1cnn(Cc2ccc(CN3CCC4(CCNCC4)C3)cc2)c1,56.79%
6,COCCC1COC2(CCN(C(=O)c3ccsc3)CC2)C1 (stereo not drawn),56.71%
7,Cc1ncsc1C(=O)NC1CCN(Cc2ccc(C(N)=O)cc2)CC1,-2.82%
8,N#Cc1ccc(CN2CCCN(CCCn3cncn3)CC2)cc1,65.3%
9,Oc1nc(-c2cnccn2)nc2c1CCN(Cc1ccccn1)C2,19.47%
10,CNC(=O)C(C)(C)N1CCC[C@H]1C(=O)NC(C)(C)C,30.4%
11,COc1cc(C(=O)O)ccc1OCC(=O)NCCc1ccccc1,10.1%
12,O=c1ccc2c(n1CCN1CCCC1)CCN(Cc1ccoc1)CC2,-1.79%
13,CNC(=O)c1cn[nH]c1C1(C)CCCN(Cc2ccccn2)C1 (stereo not drawn),19.47%
14,CC(C)(C)C(=O)NS(=O)(=O)c1ccc(C#N)c(C(F)(F)F)c1,1.52%
15,CCc1nc(C)c(C(=O)NCC2COc3cc(OC)ccc3C2)o1 (stereo not drawn),76.56%
16,CO[C@H]1CO[C@@]2(CCCN(C(=O)N3CCCC3)C2)C1,28.13%
17,NC(=O)Nc1cccc(CNC(=O)CCCc2ccccc2)c1,3.01%
18,Cn1[nH]c(C2CC2)c(-c2ccc3c(c2)OCO3)c1=N,58.6%
19,CN1CC(=O)N(c2ccccc2)CC12CCN(CC1CC1)C2 (stereo not drawn),-8.23%
20,CC(C)c1cc(C(=O)NCCN2CCCS2(=O)=O)n[nH]1,-61.61%
21,CCN1CC(COC(=O)c2cc(C)nn2CC)CC1=O (stereo not drawn),3.46%
22,CC(CNC(=O)c1cc(Cl)ccc1I)N1CCCC1 (stereo not drawn),10.11%
23,CC(C)NC(=O)Nc1ccc(-c2nc3c([nH]2)CCNC3)cc1,-35.22%
24,Cc1nn2cccnc2c1C(=O)N1CCCC(n2ccnc2C)C1 (stereo not drawn),56.02%
25,CCc1nc(N)nc(N2CCCC3(CCN(C)CC3)CC2)c1C,-17.39%
26,Cc1cccc(C(=O)N2CCCC[C@]3(C)NC(=O)CCC[C@H]23)n1,49.48%

row,Compound,INHIBITION
1,O[C@@H]1C[C@@H](c2nc(-c3ccc(F)cc3)no2)N(C2CCOCC2)C1,51.2%
2,CCOC1CCN(C(=O)c2c(Cl)c3ccccc3n2C)CC1,2.8%
3,Cc1nc(CN2CCCN(C(=O)c3c(C)noc3C)CC2)cs1,3.38%
4,Cc1cccc(C(=O)N2CCO[C@H]3[C@H](OCCN(C)C)CC[C@@H]32)n1,19.98%
5,CCc1c(C)nc2ccccc2c1N1CCC(C(=O)NC)CC1,5.28%
6,COCCCN1CC2(CCC1=O)CCN(Cc1cc(C)no1)CC2,-7.23%
7,CC(C)(O)CN1CCN(C(=O)c2cccn2Cc2ccncc2)CC1,-51.5%
8,CC(=O)Nc1cnc(Oc2ccccc2F)nc1,8.41%
9,Cc1ccc(CN2CCC(n3cc(CN4CCC(O)CC4)nn3)CC2)s1,35.7%
10,O=C(CCO)N1C[C@H]2CN(c3ccccc3)C(=O)[C@H]2C1,54.01%
11,CCOC(=O)c1ccc(NC(=O)c2c(O)nc3c(c2O)CCCC3)cc1,-23.02%
12,CN(C)C(=O)Cc1ccc(NC(=O)c2cn(C)nn2)cc1,29.87%
13,O=C1CCCN1Cc1nnc(SCc2ccc3c(c2)CCC3)o1,52.31%
14,Cn1ccc(C(=O)Nc2cccc(-c3ccc4c(c3)CCO4)n2)cc1=O,-17.18%
15,CSCCC(Nc1nc(C)cc(C)n1)C(=O)NCC1CCOCC1 (stereo not drawn),0.62%
16,CCc1ncc(C(=O)N2CCCCC2Cn2cccn2)s1 (stereo not drawn),63.95%
17,O=C(NCC1Cn2nnc(-c3ccncc3)c2CO1)c1ccsc1 (stereo not drawn),31.96%
18,Cc1cccnc1CC(C)Nc1nc(N)nc2c1CCNC2 (stereo not drawn),22.63%
19,Cn1c(=O)oc2ccc(Nc3ncc(C#N)cc3Cl)cc21,-4.24%
20,CN(CC(F)(F)F)C(=O)Cn1cc(NC(=O)C(C)(C)C)cn1,-48.48%
21,O=C(NCc1cccnc1)Nc1cc(C(F)(F)F)c[nH]c1=O,-13.92%
22,COc1cccc(CC(=O)N2CCCC2c2nc(C)c(C)c(O)n2)c1 (stereo not drawn),55.74%
23,CCCOCC(=O)NS(=O)(=O)c1ccc2c(c1)OCCCO2,-16.42%
24,COc1ccccc1CCNC(=O)N(C)C(C)CS(C)(=O)=O (stereo not drawn),50.46%
25,CC(C(=O)N1CCC(Nc2cccnn2)CC1)n1ccnc1 (stereo not drawn),-12.48%
26,Cc1nc2ccccc2nc1NCc1cccc(OCC2CCCO2)c1 (stereo not drawn),17.25%

row,Compound,INHIBITION
1,COCCC(=O)NC(C)(C(N)=O)c1cccc(Cl)c1 (stereo not drawn),7.37%
2,Cc1nc(N(C)C)ncc1C(=O)NCCc1csc(-c2ccncc2)n1,40.05%
3,CCOC(=O)C(C)Nc1ccc(CCN2CCOCC2)cc1 (stereo not drawn),-48.91%
4,Fc1ccc2c(c1)nc1n2[C@@H](CNCc2nccs2)COC1,61.42%
5,c1cnc(N2CCN(CCn3ccnc3-c3ccncc3)CC2)nc1,36.79%
6,Nc1ncc(-c2ccc(F)cc2)c(C2CCCNC2)n1 (stereo not drawn),54.2%
7,Cc1ccc2nc(C)cc(C(=O)NC(C)c3nnn[nH]3)c2c1 (stereo not drawn),-67.78%
8,CC(C)Oc1ncccc1CNC(=O)c1ccco1,26.11%
9,CN(C)CCN1CC[C@@H]2O[C@@H](COCC(=O)N3CCCC3)CC[C@@H]21,-30.82%
10,CC(C)S(=O)(=O)N1CCCC(c2cccc(C(=O)O)c2)C1 (stereo not drawn),49.88%
11,O=C(CCc1ccc(-c2ccccc2)[nH]1)N1CCCC(n2ccnc2)C1 (stereo not drawn),-13.92%
12,CC(C)n1nc(Cn2cccn2)c2c1CN(CC1CCOC1)C2 (stereo not drawn),20.2%
13,Cc1noc(C)c1CN(C)Cn1c(=O)oc2ccccc21,-5.31%
14,CC(C)c1ccc(OCCC(=O)N2CCCC(C(N)=O)C2)cc1 (stereo not drawn),52.47%
15,COCCN1CCN(CCCS(=O)(=O)N(C)C)CC1C (stereo not drawn),25.35%
16,O=C(NCCc1cc2nc(-c3ccncc3)ccn2n1)C1CCOCC1,9.9%
17,CC(=O)N1CCC2(CC1)CN(C)C(=O)C[C@H]2C(F)(F)F,64.92%
18,CC(NCc1cn(CCC(N)=O)c2ccccc12)c1nncn1C (stereo not drawn),-81.84%
19,CN1[C@H](CN2CCCC2)C[C@@H]2CN(C(=O)Cc3cccs3)CC[C@@H]21,10.62%
20,CCc1nc(CCNC(=O)NC2CC(=O)N(C(C)(C)C)C2)cs1 (stereo not drawn),3.62%
21,Cc1cccc(CN2C[C@@H]3COC[C@]3(CNC(=O)C3CCC3)C2)c1,55.92%
22,CCCc1cc(CNC2CCN(c3nc(C)cc(C)n3)CC2)on1,58.59%
23,CN(C)C(=O)CCC[S+]([O-])Cc1ccc(Cl)c(Cl)c1 (stereo not drawn),-32.8%
24,CC1CCCN(CCNC(=O)c2ccn(-c3ccccc3)n2)C1 (stereo not drawn),-61.61%
25,O=C(NC1CC1)[C@@]12CCO[C@@H]1CCN(Cc1ccc3c(c1)OCO3)C2,-14.64%
